Sampled rows, rich in hits. Any-hit rate of the full collection: about 11%.
Vaccinia mCherry = inhibitors of vaccinia virus infection (mCherry reporter signal); Vaccinia virus mCherry reporter infection, fluorescence; Potency, µM (doses to about 36.5 µM), for the others: at the top dose activity change, negative = inhibition, usual class: inhibitors; 0.63% of 310,000 active; calls by dose curve; tested in A549 cells; also: % is scaled to controls: 0 for no effect and ±100 for the full control effect; nearly all actives have a fitted effect of over 35% in size
Pf growth 48h = P. falciparum growth inhibition at 48 hours (one generation) | P. falciparum luciferase growth in erythrocytes, 48 h | Potency, µM (series often up to 28.7 µM), inactives show top-dose activity change, negative = inhibition, most hits filed as inhibitors | 5.9% of 310,000 active; also: % is scaled to controls: 0 for no effect and ±100 for the full control effect
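Luciferase-expressing P. falciparum in infected erythrocytes (2% hematocrit, 0.1% parasitemia final) in RPMI 1640/0.5% Albumax were exposed to compound for 48 hours at 37 C, 5% CO2; growth read as luminescence.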
HCV inhibitor = inhibitors of hepatitis C virus infection. Huh7.5.1 HCVcc-Cre infection, luciferase reporter, 44 h. Potency, µM (top dose mostly 41.8 µM), for the others: at the top dose activity change, negative = inhibition, usual class: inhibitors. 3.4% of 340,000 active. AID 651820; also: % is scaled to controls: 0 for no effect and ±100 for the full control effect
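After 44 h co-culture of compound, cells and HCVcc-Cre (~0.5 moi), substrate is added for 15 min at room temperature and luciferase measured over 15 sec. Cells were seeded at 1,000/well and pre-cultured 4 h.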
Vaccinia Venus = vaccinia inhibition (Venus reporter); Vaccinia virus Venus reporter expression, fluorescence; Potency, µM (doses to about 36.5 µM), without a hit: at the highest dose activity change, negative = inhibition, hits mostly inhibitors; 0.46% of 330,000 active; AID 720580; calls by dose curve; tested in A549 cells; also: % is scaled to controls: 0 for no effect and ±100 for the full control effect; nearly all actives have a fitted effect of over 30% in size
NS1 inh = blocks influenza NS1 protein function; 0.4% of 270,000 active; Potency, µM (titrated, usually from 46.1 µM), without a hit: at the highest dose activity, positive = more growth; AID 2326; calls by dose curve; also: actives are rising curves; nearly all actives have a fitted effect of over 50% in size
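Growth recovery, yeast-based: influenza A NS1 expressed in S. cerevisiae causes slow growth, and suppressors are detected by OD600. The parent strain without NS1 is used as positive control.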
Pf growth 96h = P. falciparum growth inhibition at 96 hours; P. falciparum luciferase reporter growth, 96 h; Potency, µM (doses to about 28.7 µM), inactives show top-dose activity change, negative = inhibition, most hits filed as inhibitors; 6.9% of 320,000 active; AID 504834; also: % is scaled to controls: 0 for no effect and ±100 for the full control effect
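Parasite growth measured via integrated firefly luciferase reporter in P. falciparum. Infected erythrocytes at 2% hematocrit, 0.05% parasitemia final were treated 96 hours at 37 C under 5% CO2, and luminescence was read.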
* = called active by the depositor; i = inactive; ? = inconclusive; . = no result given. Unless noted, calls follow the shape of the dose curve; as a rule, active = well fitted inhibition curve with a large enough effect; inconclusive = small, poorly fitted or top-dose-only effect, or another doubt; inactive = no such curve, though single readings can be large or run the other way. Potency is read from the fitted curve at half-maximal effect.

SMILES | Vaccinia mCherry | Pf growth 48h | HCV inhibitor | Vaccinia Venus | NS1 inh | Pf growth 96h
Cc1ccc(NC2CCCN(C(=O)C3CCCC3)C2)cc1C (stereo not given) | -19% | 21% | 10% | -7% | -11% | 13µM*
OC(COCc1ccc2c(c1)OCO2)CN1CCCCC1 (stereo not given) | i | 0% | 10% | -3% | 6% | 12µM*
N#Cc1ccc(C(S(=O)(=O)Cc2ccccc2)S(=O)(=O)Cc2ccccc2)cc1 | -25% | . | . | -13% | . | .
CCOc1c(Br)cc(Br)cc1/C=C1\SC(N)=NC1=O | . | -11% | 8% | . | 21% | ?
Cc1cccc(C2=NC(C(F)(F)F)(C(F)(F)F)c3c(n(-c4ccc(F)cc4)c(=O)[nH]c3=O)N2)c1 | ? | 13µM* | ? | -26% | 2% | 12µM*
COc1ccc(C2C=C(C34CC5CC(CC(C5)C3)C4)NC(=S)N2)cc1 (stereo not given) | . | 9.3µM* | -16% | . | -5% | 12µM*
O=C(O)C1(C(=O)O)CCCC1 | i | . | 11% | -8% | . | .
CSc1ccc(C(=O)C2CCCN(C(=O)c3cc(C)n(C)n3)C2)cc1 (stereo not given) | . | -14% | -12% | . | -10% | ?
COc1ccc(C(=O)Nc2ccc(Nc3ccccc3)cc2)cc1OC | . | ? | -25% | . | 10% | ?
Fc1cccc(CN(C2=NCCN2)c2c(Cl)cccc2Cl)c1 | -10% | 12µM* | ? | -21% | . | 3%
CC(NC(=O)c1ccccc1F)C(=O)O (stereo not given) | i | 24% | 6% | -8% | 4% | 0%
Cc1ccc(S(=O)(=O)N2CCCc3cc(NC(=O)c4ccc(C(F)(F)F)cc4)ccc32)cc1 | -9% | . | . | -16% | . | .
FC(F)(F)c1cc(CCN2CCNC[C@H]2Cc2cccc3ccccc23)cc(C(F)(F)F)c1 | ? | ? | ? | -28% | . | ?
Cc1cc(N2CCC(C)CC2)nc(NCc2ccccc2)n1 | . | 10µM* | 6.3µM* | . | -43% | 7.4µM*
COc1ccc(C(c2c(NC(=O)c3ccco3)sc(C)c2C)N2CCOCC2)cc1OC (stereo not given) | . | 2.6µM* | ? | . | . | 4.7µM*
OCCN1CCN(CCC=C2c3ccccc3Sc3ccc(Cl)cc32)CC1 | . | ? | . | . | . | 4.5µM*
CCOC(=O)C1(CCOc2ccccc2)CCN(C(=O)c2ccc(-n3cccn3)cc2)CC1 | ? | ? | ? | -21% | -11% | 10µM*
COc1ccc(C2C(CN3CCOCC3)C(=O)N2c2ccccc2)cc1 (stereo not given) | -17% | 4% | 13% | -14% | 3% | -5%
C=CCn1c(Cc2cccs2)nnc1SCC(=O)c1ccc(F)cc1 | . | 1% | -12% | . | -10% | -33%
O=C(NCC1CCN(C(=O)c2cccc([N+](=O)[O-])c2)CC1)c1cccc([N+](=O)[O-])c1 | 7% | -23% | 1% | -1% | -1% | 35%
FC(F)(F)c1cccc(Cc2noc(CN3CCCC(OCc4ccccn4)C3)n2)c1 (stereo not given) | -6% | -3% | 13% | -4% | -7% | 15µM*
COc1ccc(Cl)c2sc(N(Cc3cccnc3)C(C)=O)nc12 | i | -4% | 13µM* | -13% | -13% | ?
COc1ccc(-n2cc(CNCCCn3ccnc3)c(-c3cccc(F)c3)n2)cc1 | . | 1.5µM* | ? | . | 2% | -13%
Cc1ccc(N(CC(=O)NCC2CCCO2)S(C)(=O)=O)cc1Cl (stereo not given) | -6% | 1% | ? | -1% | -5% | 34%
CCOC(=O)c1cc(-c2ccc3c(c2)OCCO3)nc2c1c(C)nn2CCC#N | . | 9.3µM* | ? | ? | -19% | .
COc1cc(C2NC(=O)NC(C)=C2C(=O)Nc2cccc(C)c2C)cc(OC)c1OC (stereo not given) | -8% | ? | -4% | -2% | 5% | ?
CCCCNC(=O)CC1N=C2c3ccccc3N=C(SCC(=O)Nc3ccc(OC)cc3)N2C1=O (stereo not given) | -16% | ? | -1% | -16% | -3% | 10µM*
